# Results taken from ChEMBL document CHEMBL3433997, “St. Jude Leishmania screening dataset” (2016).
# Target: Solute carrier family 2, facilitated glucose transporter member 1 (Homo sapiens) (UniProt P11166)
# Test: ST_JUDE_LEISH: Cytotoxicity at 2uM final concentration against transgenic Leishmania Mexicana promastigotes LmGLUT1 that are glucose transport deficient and complemented with the human glucose transporter GLUT1. Activity is measured by DNA content using SYBR green in vitro
# Format: functional
# Solute carrier family 2, facilitated glucose transporter member 1 (Homo sapiens), sequence (P11166 whole entry): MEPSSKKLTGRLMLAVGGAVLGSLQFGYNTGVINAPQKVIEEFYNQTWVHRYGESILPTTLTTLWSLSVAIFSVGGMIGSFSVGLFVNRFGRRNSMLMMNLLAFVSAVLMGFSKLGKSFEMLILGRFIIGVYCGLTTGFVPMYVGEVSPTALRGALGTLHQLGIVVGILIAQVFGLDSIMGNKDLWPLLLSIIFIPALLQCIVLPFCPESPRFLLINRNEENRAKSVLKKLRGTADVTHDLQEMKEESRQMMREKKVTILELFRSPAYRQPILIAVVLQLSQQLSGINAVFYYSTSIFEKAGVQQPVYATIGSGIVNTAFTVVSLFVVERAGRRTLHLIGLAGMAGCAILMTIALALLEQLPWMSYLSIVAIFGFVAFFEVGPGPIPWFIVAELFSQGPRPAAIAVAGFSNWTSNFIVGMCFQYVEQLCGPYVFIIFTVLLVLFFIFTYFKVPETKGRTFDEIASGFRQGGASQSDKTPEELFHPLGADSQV
row,Compound,inhibition [%]
1,CC(C)c1cn2c3c(cc(C(=O)N[C@@H](Cc4ccccc4)[C@H](O)CNC4CCOCC4)cc13)N(C)S(=O)(=O)CC2,3.12
2,O=C(Nc1ccc(S(=O)(=O)N2CCCCCC2)cc1)c1cc(-c2ccccc2O)n[nH]1,9.89
3,Cc1cccc(CN2CCC(CNC(=O)c3cc4c(-c5ccccc5F)nn(C)c4s3)CC2)c1,4.22
4,Nc1c2ccccc2nc2cc(C(F)(F)F)ccc12,2.83
5,O=C(Nc1cc(C(F)(F)F)cc(C(F)(F)F)c1)Nc1ccc(Cl)c(Cl)c1,0.47
6,Cc1nn(C)cc1C(C)Nc1nncc(-c2ccc(C(F)(F)F)cc2)n1 (stereo not given),2.34
7,CCCC(=O)Nc1ccc(OCCCCN(CC(C)(C)C)c2ccc(C#N)c(C(F)(F)F)c2)cc1,1.48
8,O=C(Nc1nc(-c2ccccn2)cs1)c1ccccc1COc1ccccc1,-2.49
9,CC1CCN(C(=O)C(Cc2c[nH]c3ccccc23)NS(=O)(=O)c2ccc(Cl)cc2)CC1 (stereo not given),0.31
10,CN(C)CCCc1cc(NC(=O)Nc2cccc(Cl)c2Cl)ccc1I,1.65
11,COc1cc(Cc2cnc(N)nc2N)cc(OCCCc2cc(OCc3ccccc3)no2)c1OC,10
12,COc1cc(N)c(Cl)cc1C(=O)NC1CCC(NCC2CCCCC2)CC1 (stereo not given),2
13,O=C(Nc1cccc(-c2ccc(CN3CCCC3)cc2)c1)c1ccc(F)cc1,-0.73
14,O=C(/C=C/c1ccc(Cl)c(Cl)c1)NCCCCCN1CCCN(C(=O)Nc2cccc(Cl)c2)CC1,0.54
15,CC(C)CN1CCCN(Cc2cccc(NC(=O)c3ccc(Cl)c(Cl)c3)c2)CC1,10.4
16,CCc1nc2nc(C)cc(Nc3ccc4c(c3)OCCO4)n2n1,2.89
17,O=C(/C=C/c1ccc(Cl)c(Cl)c1)NCCCCCN1CCC(c2c[nH]c3ccc(O)cc23)CC1,2.16
18,OC(CNc1ccnc(Nc2ccc(Cl)cc2)n1)c1ccccc1C(F)(F)F (stereo not given),10
19,Cc1cc(N(C)C2CCN(C)C2)nc(Nc2ccc(Cl)cc2)n1 (stereo not given),7.55
20,Cc1nc(N)nc(N)c1CCCOc1ccccc1Br,5.7

row,Compound,inhibition [%]
1,CCC(C)(CC)C(=O)n1ncc2c3c(N)nc(N)nc3ccc21,65.8
2,O=C(NCCCCCN1CCC(c2c[nH]c3ccccc23)CC1)Nc1cccc(Cl)c1,2.7
3,COc1ccc(OC(C)CNC(=O)c2cc([N+](=O)[O-])ccc2-c2ccc(OC)cc2)cc1 (stereo not given),0.03
4,Cc1cc(N(C)C)nc(Nc2ccc(NC(=O)c3ccccc3Cl)cc2)n1,-1.66
5,CCCCN(CCCC)C(=O)CC(O)c1cc2c(Cl)cc(Cl)cc2c2cc(C(F)(F)F)ccc12 (stereo not given),1.87
6,Cc1nnsc1C(=O)Nc1cccc(-c2ccc(-c3nc4cc(C(F)(F)F)ccc4[nH]3)cc2)c1,1.55
7,O=C(Nc1ccc(CN2CCOCC2)cc1)c1ccc(-c2cc(Cl)ccc2Cl)o1,11
8,Cc1nc2ccc(Nc3nccc(-c4c(-c5cccc(NC(=O)c6c(F)cccc6F)c5)nn5ccccc45)n3)cc2nc1C,2.58
9,N#Cc1ccc(N2CCN(Cc3cccc(-c4ccc(-c5nc6cc(C(F)(F)F)ccc6[nH]5)s4)c3)CC2)nc1,0.46
10,CCN(CC)CCCC(C)Nc1nc(C=Cc2ccc(Br)cc2)nc2cc(Cl)ccc12 (stereo not given),11
11,CN(C)Cc1ccc(-c2cccc(NC(=O)c3cccc(Cl)c3)c2)cc1,2.44
12,O=S(=O)(NCCN1CCCC1)c1ccc(-c2cccc(CNC3Cc4ccccc4C3)c2)cc1,2.76
13,COc1ccc(S(=O)(=O)NC2CCN(c3ccnc4cc(Cl)ccc34)C2)cc1 (stereo not given),4.03
14,Cc1cc(Oc2cc(NC(=O)c3sc4ncn(Cc5ccccc5F)c(=O)c4c3C)cc([N+](=O)[O-])c2)ccc1Cl,1.2
15,COc1ccc(O)c(Cc2cnc3nc(N)nc(N)c3c2C)c1,12.3
16,Cc1cc(-c2ccc3occ(CCN)c3c2)cnc1N,1.36
17,O=C(Cc1cc(F)cc(F)c1)NC1CCN(c2ccnc3cc(Cl)ccc23)C1 (stereo not given),1.93
18,CCCCCCCN(CCCCCCC)CCCC(=O)Nc1ccnc2ccc(OC)cc12,1.2
19,O=C(Nc1ccc(C(F)(F)F)cc1)NC1CCN(c2ccnc3ccccc23)CC1,4.74
20,CC(=O)Nc1ccc(C(=O)Nc2cccc(-c3ccc(-c4nc5cc(C(F)(F)F)ccc5[nH]4)s3)c2)cn1,3.05

# Target: Hexose transporter 1 (Plasmodium falciparum) (UniProt O97467)
# Test: ST_JUDE_LEISH: Cytotoxicity at 2uM final concentration against transgenic Leishmania Mexicana promastigotes LmPfHT that are glucose transport deficient and complemented with the Plasmodium falciparum hexose transporter. Activity is measured by DNA content using SYBR green in vitro
# Format: functional
row,Compound,inhibition [%]
1,CC(C)c1cn2c3c(cc(C(=O)N[C@@H](Cc4ccccc4)[C@H](O)CNC4CCOCC4)cc13)N(C)S(=O)(=O)CC2,2.83
2,O=C(Nc1ccc(S(=O)(=O)N2CCCCCC2)cc1)c1cc(-c2ccccc2O)n[nH]1,8.12
3,Cc1cccc(CN2CCC(CNC(=O)c3cc4c(-c5ccccc5F)nn(C)c4s3)CC2)c1,3.22
4,Nc1c2ccccc2nc2cc(C(F)(F)F)ccc12,5.91
5,O=C(Nc1cc(C(F)(F)F)cc(C(F)(F)F)c1)Nc1ccc(Cl)c(Cl)c1,1.04
6,Cc1nn(C)cc1C(C)Nc1nncc(-c2ccc(C(F)(F)F)cc2)n1 (stereo not given),2.27
7,CCCC(=O)Nc1ccc(OCCCCN(CC(C)(C)C)c2ccc(C#N)c(C(F)(F)F)c2)cc1,1.02
8,O=C(Nc1nc(-c2ccccn2)cs1)c1ccccc1COc1ccccc1,1.21
9,CC1CCN(C(=O)C(Cc2c[nH]c3ccccc23)NS(=O)(=O)c2ccc(Cl)cc2)CC1 (stereo not given),1.31
10,CN(C)CCCc1cc(NC(=O)Nc2cccc(Cl)c2Cl)ccc1I,5.95
11,COc1cc(Cc2cnc(N)nc2N)cc(OCCCc2cc(OCc3ccccc3)no2)c1OC,8.52
12,COc1cc(N)c(Cl)cc1C(=O)NC1CCC(NCC2CCCCC2)CC1 (stereo not given),1.99
13,O=C(Nc1cccc(-c2ccc(CN3CCCC3)cc2)c1)c1ccc(F)cc1,0.3
14,O=C(/C=C/c1ccc(Cl)c(Cl)c1)NCCCCCN1CCCN(C(=O)Nc2cccc(Cl)c2)CC1,0.75
15,CC(C)CN1CCCN(Cc2cccc(NC(=O)c3ccc(Cl)c(Cl)c3)c2)CC1,10.2
16,CCc1nc2nc(C)cc(Nc3ccc4c(c3)OCCO4)n2n1,4.78
17,O=C(/C=C/c1ccc(Cl)c(Cl)c1)NCCCCCN1CCC(c2c[nH]c3ccc(O)cc23)CC1,1.31
18,OC(CNc1ccnc(Nc2ccc(Cl)cc2)n1)c1ccccc1C(F)(F)F (stereo not given),9.74
19,Cc1cc(N(C)C2CCN(C)C2)nc(Nc2ccc(Cl)cc2)n1 (stereo not given),8.61
20,Cc1nc(N)nc(N)c1CCCOc1ccccc1Br,8.36

row,Compound,inhibition [%]
1,CCC(C)(CC)C(=O)n1ncc2c3c(N)nc(N)nc3ccc21,79.2
2,O=C(NCCCCCN1CCC(c2c[nH]c3ccccc23)CC1)Nc1cccc(Cl)c1,0.53
3,COc1ccc(OC(C)CNC(=O)c2cc([N+](=O)[O-])ccc2-c2ccc(OC)cc2)cc1 (stereo not given),-1.79
4,Cc1cc(N(C)C)nc(Nc2ccc(NC(=O)c3ccccc3Cl)cc2)n1,5.72
5,CCCCN(CCCC)C(=O)CC(O)c1cc2c(Cl)cc(Cl)cc2c2cc(C(F)(F)F)ccc12 (stereo not given),1.18
6,Cc1nnsc1C(=O)Nc1cccc(-c2ccc(-c3nc4cc(C(F)(F)F)ccc4[nH]3)cc2)c1,2.49
7,O=C(Nc1ccc(CN2CCOCC2)cc1)c1ccc(-c2cc(Cl)ccc2Cl)o1,8.63
8,Cc1nc2ccc(Nc3nccc(-c4c(-c5cccc(NC(=O)c6c(F)cccc6F)c5)nn5ccccc45)n3)cc2nc1C,4.37
9,N#Cc1ccc(N2CCN(Cc3cccc(-c4ccc(-c5nc6cc(C(F)(F)F)ccc6[nH]5)s4)c3)CC2)nc1,1.1
10,CCN(CC)CCCC(C)Nc1nc(C=Cc2ccc(Br)cc2)nc2cc(Cl)ccc12 (stereo not given),9.25
11,CN(C)Cc1ccc(-c2cccc(NC(=O)c3cccc(Cl)c3)c2)cc1,1.66
12,O=S(=O)(NCCN1CCCC1)c1ccc(-c2cccc(CNC3Cc4ccccc4C3)c2)cc1,8.98
13,COc1ccc(S(=O)(=O)NC2CCN(c3ccnc4cc(Cl)ccc34)C2)cc1 (stereo not given),1.1
14,Cc1cc(Oc2cc(NC(=O)c3sc4ncn(Cc5ccccc5F)c(=O)c4c3C)cc([N+](=O)[O-])c2)ccc1Cl,1.84
15,COc1ccc(O)c(Cc2cnc3nc(N)nc(N)c3c2C)c1,11.2
16,Cc1cc(-c2ccc3occ(CCN)c3c2)cnc1N,0.86
17,O=C(Cc1cc(F)cc(F)c1)NC1CCN(c2ccnc3cc(Cl)ccc23)C1 (stereo not given),1.66
18,CCCCCCCN(CCCCCCC)CCCC(=O)Nc1ccnc2ccc(OC)cc12,1.31
19,O=C(Nc1ccc(C(F)(F)F)cc1)NC1CCN(c2ccnc3ccccc23)CC1,3.35
20,CC(=O)Nc1ccc(C(=O)Nc2cccc(-c3ccc(-c4nc5cc(C(F)(F)F)ccc5[nH]4)s3)c2)cn1,3.45
